From PubChem BioAssay
The source made the active and inactive calls.

Tests used:
[1] = E. coli DRC41 culture turbidity changes, primary screen, E. coli filamentation inducer project, strain DRC41, OD650, 48 h (AID 1152);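 also: E. coli MC1000 strain DRC41 lacking acrAB efflux pump and sulA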; conditions: E. coli DRC41 (acrAB sulA), higher = more signal, called active from +8 up or from −8 down
[2] = small-molecule binders of probe aLefty1, primary screen, biochemical, small-molecule microarray, 635/667 nm fluorescence (AID 1153); conditions: higher = more signal;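 also: score merges spot fluorescence with signal-to-noise ratio from the scanned slide images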
[3] = PSAC antagonists in infected red cells, primary screen, cell-based, P. falciparum Indochina, OD700, 1 h (AID 1154); conditions: P. falciparum Indochina infected RBC osmotic lysis, higher = more signal, called active from +8 up or from −8 down
[4] = PSAC antagonists in infected red cells, primary screen, cell-based, P. falciparum Indochina, OD700, 2 h (AID 1155);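 also: lysis reports solute entry through the parasite surface anion channel PSAC; channel blockers reduce lysis of infected cells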; conditions: P. falciparum Indochina infected erythrocytes, osmotic lysis OD700; higher = more signal, called active from +8 up or from −8 down
[5] = osmotic lysis modulators in infected erythrocytes, primary screen, PSAC antagonist project, cell-based, P. falciparum Indochina, OD700, 3 h (AID 1156); conditions: higher = more signal, called active from +8 up or from −8 down
[6] = PSAC antagonists in infected red cells, primary screen, cell-based, P. falciparum Indochina, OD700, 18 h (AID 1157); conditions: P. falciparum Indochina infected erythrocytes, osmotic lysis OD700, 18 h; higher = more signal, called active from +8 up or from −8 down
[7] = modulators of S6 phosphorylation in cells, primary screen, cell-based, A549, cytoblot, luminescence, serum-stimulated (AID 1158); conditions: A549 phospho-S6 cytoblot, 5 h, higher = more signal;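 also: serum-stimulated A549 lung adenocarcinoma cells; signal is phosphorylated S6 detected by cytoblot immunostaining with HRP secondary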
[8] = target: NADPH oxidase 2 (Homo sapiens) (UniProt P04839); test: NOX2-dependent H2O2 signal modulators, primary screen, NOX inhibitor project, cell-based, HEK293-NOX2, PMA-stimulated, Amplex Red fluorescence (AID 1159); conditions: 45 min, higher = more signal, called active from +8 up or from −8 down; also: test concentration not given here
[9] = target: NADPH oxidase 4 (Homo sapiens) (UniProt Q9NPH5); test: NOX4-dependent H2O2 signal modulators, primary screen, NOX inhibitor project, cell-based, HEK293-NOX4, tetracycline-induced, Amplex Red fluorescence (AID 1160); conditions: 45 min, higher = more signal, called active from +8 up or from −8 down
[10] = target: NADPH oxidase 5 (Homo sapiens) (UniProt Q96PH1); test: NOX5-dependent H2O2 signal modulators, primary screen, NOX inhibitor project, cell-based, HEK293-NOX5, Amplex Red fluorescence (AID 1161); conditions: HEK293-NOX5, ionomycin, 45 min, higher = more signal
[11] = A549 cell viability effects, profiling panel, calcein-AM fluorescence, 48 h, basal (AID 1162); conditions: higher = more signal; also: test concentration not given here
[12] = adipocyte viability effects, profiling panel, cell-based, 3T3-L1 adipocytes, calcein-AM fluorescence, 48 h, basal (AID 1163); conditions: 3T3-L1 adipocytes viability, higher = more signal; also: test concentration not given here
[13] = HepG2 cell viability effects, profiling panel, calcein-AM fluorescence, 48 h, basal (AID 1164); conditions: higher = more signal; also: test concentration not given here
[14] = MM1S cell viability effects, profiling panel, calcein-AM fluorescence, 48 h, basal (AID 1165); conditions: higher = more signal;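 also: viability of MM1S multiple myeloma cells under basal unstimulated conditions; test concentration not given here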
[15] = basal RPMI8226 viability, no added stimulus, profiling panel, cell-based, calcein-AM fluorescence, 48 h, PK04 Diversity Set (AID 1166); conditions: RPMI8226 myeloma viability, higher = more signal;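 also: cells grown under basal conditions without added stimulus; test concentration not given here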
[16] = basal HepG2 mitochondrial membrane potential changes, profiling panel, cell-based, JC-1 fluorescence, 24 h, 100 nL compound (AID 1167); conditions: higher = more signal; also: test concentration not given here
[17] = basal 3T3-L1 adipocyte mitochondrial potential changes, profiling panel, cell-based, JC-1 fluorescence, 3T3-L1 adipocytes, 24 h, 100 nL compound (AID 1168); conditions: JC-1 mitochondrial fluorescence, higher = more signal, called active from +8 up or from −8 down; also: test concentration not given here
[18] = basal RPMI8226 mitochondrial membrane potential changes, profiling panel, cell-based, JC-1 fluorescence, 24 h, 100 nL compound (AID 1169); conditions: RPMI8226 myeloma, JC-1 mitochondrial potential fluorescence, higher = more signal; also: test concentration not given here
[19] = basal MM1S mitochondrial membrane potential changes, profiling panel, cell-based, JC-1 fluorescence, 24 h, 100 nL compound (AID 1170); conditions: higher = more signal; also: test concentration not given here
[20] = A549 lung cancer cell viability effects, profiling panel, resazurin fluorescence, 24 h, PK04 Diversity Set (AID 1171); conditions: higher = more signal, called active from +8 up or from −8 down; also: test concentration not given here

Chain of NADPH oxidase 2 (Homo sapiens) (P04839 whole entry, looked up): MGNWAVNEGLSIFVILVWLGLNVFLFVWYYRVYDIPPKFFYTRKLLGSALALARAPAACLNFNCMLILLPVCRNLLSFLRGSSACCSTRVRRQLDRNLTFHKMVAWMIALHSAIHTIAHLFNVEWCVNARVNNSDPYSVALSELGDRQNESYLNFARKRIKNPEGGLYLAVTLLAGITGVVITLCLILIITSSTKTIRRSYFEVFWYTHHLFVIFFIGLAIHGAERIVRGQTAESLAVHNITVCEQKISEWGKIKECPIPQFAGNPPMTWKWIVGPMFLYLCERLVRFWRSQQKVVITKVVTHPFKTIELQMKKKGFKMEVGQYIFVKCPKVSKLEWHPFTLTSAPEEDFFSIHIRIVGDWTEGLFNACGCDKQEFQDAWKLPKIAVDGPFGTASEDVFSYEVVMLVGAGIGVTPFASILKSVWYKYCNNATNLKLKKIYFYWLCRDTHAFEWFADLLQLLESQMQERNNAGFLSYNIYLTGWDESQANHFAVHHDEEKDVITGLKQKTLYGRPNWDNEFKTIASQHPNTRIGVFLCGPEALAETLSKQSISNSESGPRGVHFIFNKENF
Chain of NADPH oxidase 4 (Homo sapiens) (Q9NPH5 whole entry, looked up): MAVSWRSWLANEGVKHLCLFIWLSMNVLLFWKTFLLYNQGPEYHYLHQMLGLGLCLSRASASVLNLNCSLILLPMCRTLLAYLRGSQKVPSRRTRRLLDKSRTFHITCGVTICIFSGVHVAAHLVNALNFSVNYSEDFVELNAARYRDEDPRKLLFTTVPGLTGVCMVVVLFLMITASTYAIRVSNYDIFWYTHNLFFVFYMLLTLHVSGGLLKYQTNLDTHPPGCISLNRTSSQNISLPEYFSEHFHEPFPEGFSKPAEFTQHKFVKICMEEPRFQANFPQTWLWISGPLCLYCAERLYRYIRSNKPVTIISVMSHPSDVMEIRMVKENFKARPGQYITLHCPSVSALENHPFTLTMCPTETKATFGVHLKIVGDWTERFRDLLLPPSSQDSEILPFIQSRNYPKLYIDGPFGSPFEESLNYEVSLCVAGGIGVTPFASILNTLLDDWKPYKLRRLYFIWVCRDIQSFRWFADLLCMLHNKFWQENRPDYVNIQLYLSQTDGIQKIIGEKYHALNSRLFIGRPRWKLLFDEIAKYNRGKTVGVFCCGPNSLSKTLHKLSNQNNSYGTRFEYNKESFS
Chain of NADPH oxidase 5 (Homo sapiens) (Q96PH1 whole entry, looked up): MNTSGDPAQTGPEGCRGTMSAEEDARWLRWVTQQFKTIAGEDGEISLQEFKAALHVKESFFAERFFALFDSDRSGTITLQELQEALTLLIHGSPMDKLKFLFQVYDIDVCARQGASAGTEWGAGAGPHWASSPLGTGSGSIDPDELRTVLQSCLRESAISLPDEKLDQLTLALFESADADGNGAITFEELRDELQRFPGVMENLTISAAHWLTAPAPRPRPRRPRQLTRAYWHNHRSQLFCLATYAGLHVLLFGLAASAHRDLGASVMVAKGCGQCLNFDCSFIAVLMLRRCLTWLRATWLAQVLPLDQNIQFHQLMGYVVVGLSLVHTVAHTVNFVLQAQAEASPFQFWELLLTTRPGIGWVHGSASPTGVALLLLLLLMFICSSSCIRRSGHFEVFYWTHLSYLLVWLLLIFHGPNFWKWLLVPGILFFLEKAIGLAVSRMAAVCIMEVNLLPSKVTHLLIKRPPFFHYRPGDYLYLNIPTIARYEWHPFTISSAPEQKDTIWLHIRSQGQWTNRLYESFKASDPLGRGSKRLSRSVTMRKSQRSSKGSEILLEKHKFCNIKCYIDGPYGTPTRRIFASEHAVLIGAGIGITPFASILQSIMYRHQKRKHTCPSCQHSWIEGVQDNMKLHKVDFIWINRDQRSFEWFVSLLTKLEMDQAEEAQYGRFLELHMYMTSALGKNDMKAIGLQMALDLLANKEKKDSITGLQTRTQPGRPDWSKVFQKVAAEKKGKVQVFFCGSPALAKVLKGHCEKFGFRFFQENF

Structure (SMILES)	z-score [1]	composite z-score [2]	z-score [3]	z-score [4]	z-score [5]	z-score [6]	z-score [7]	z-score [8]	z-score [9]	z-score [10]	z-score [11]	z-score [12]	z-score [13]	z-score [14]	z-score [15]	z-score [16]	z-score [17]	z-score [18]	z-score [19]	z-score [20]
O=C1C[C@@](C(=O)NC2CC2)(c2ccc([N+](=O)[O-])cc2)[C@@H](c2ccc(CO)cc2)N1CC12CC3CC(CC(C3)C1)C2	0.904 (inactive)	0.0861	2.28 (inactive)	-0.135 (inactive)	0.678 (inactive)	-0.83 (inactive)	0.392	0.987 (inactive)	-2.19 (inactive)	-2.35	-1.14	0.781	-1.94	-2.07	-3.09	-0.881	-0.199 (inactive)	-0.507	-0.214	-1.45 (inactive)
Cc1ccc(S[C@]2(C(=O)NC3CC3)CC(=O)N(C3CCCCC3)[C@@H]2c2ccc(CO)cc2I)cc1	0.639 (inactive)	0.112	6.07 (inactive)	0.898 (inactive)	-0.0504 (inactive)	0.427 (inactive)	-0.208	0.655 (inactive)	-0.194 (inactive)	1.38	1.07	-0.07	1.12	-2.5	-1.7	1.62	0.124 (inactive)	-0.558	-1.2	-0.0731 (inactive)
CCCNC(=O)[C@@]1(c2ccc([N+](=O)[O-])cc2)CC(=O)N(CC23CC4CC(CC(C4)C2)C3)[C@@H]1c1ccc(CO)cc1	-0.0948 (inactive)	-0.409	5.64 (inactive)	0.903 (inactive)	2.2 (inactive)	0.625 (inactive)	-0.154	0.328 (inactive)	-1.85 (inactive)	-0.569	-1.05	-0.35	-1.67	-3.54	-3.38	-0.99	-0.141 (inactive)	-0.769	-1.05	-2.9 (inactive)
O=C1c2ccccc2[C@@]2(Cc3ccccc3N(Cc3ccccc3)C2=O)[C@H](c2ccc(CO)cc2)N1C1CCCCC1	0.414 (inactive)	0.0437	-0.101 (inactive)	0.546 (inactive)	0.105 (inactive)	0.327 (inactive)	0.126	0.162 (inactive)	-0.143 (inactive)	-0.548	-0.774	-0.752	-0.466	-0.144	-0.977	-0.689	0.604 (inactive)	-0.582	-1.32	-0.022 (inactive)
Cc1ccc(S[C@]2(C(=O)NCc3ccccc3)CC(=O)N(Cc3ccccc3Cl)[C@@H]2c2ccc(CO)cc2I)cc1	0.196 (inactive)	0.0903	3.44 (inactive)	0.68 (inactive)	1.9 (inactive)	0.255 (inactive)	0.379	2.76 (inactive)	-0.824 (inactive)	0.774	0.34	1.13	-0.0653	-1.73	-1.65	-0.44	0.376 (inactive)	-0.0557	-2.15	1.6 (inactive)
COc1ccc(NN2C(C(O)c3ccc(OC)c(OCc4ccccc4)c3)C=CC3C(=O)N(C4CCCCC4)C(=O)C32)cc1 (stereo not given)	0.678 (inactive)	0.32	4.41 (inactive)	1.38 (inactive)	0.31 (inactive)	1 (inactive)	0.0173	-0.195 (inactive)	-1.96 (inactive)	-0.604	0.412	-0.714	0.337	-0.257	0.0417	0.348	0.353 (inactive)	0.0161	-1.33	0.817 (inactive)
C=CCC(OC(C)=O)[C@@H]1[C@@H](N(Cc2ccc(-c3ccccc3)cc2)C(=O)Cc2ccc(OC)cc2)c2cc(OCCCO)ccc2N1C(=O)c1ccc2ccccc2n1 (stereo not given in full)	0.165 (inactive)	0.167	2.27 (inactive)	0.925 (inactive)	-0.165 (inactive)	1.02 (inactive)	0.751	-2.73 (inactive)	1.41 (inactive)	2.5	-0.072	0.273	0.978	0.0474	-0.295	2.56	-0.269 (inactive)	0.651	0.789	0.902 (inactive)
COC(=O)[C@@]1(Cc2ccc(F)cc2)[C@H]2c3cc(C(=O)N(C)C)n(CCc4ccccn4)c3C[C@H]2CN1C(=O)c1ccccc1	-0.815 (inactive)	1.01	1.81 (inactive)	-0.0235 (inactive)	0.892 (inactive)	-1.66 (inactive)	0.402	0.831 (inactive)	1.03 (inactive)	0.234	-0.619	0.698	-1.39	0.0635	-0.722	-0.0662	-0.539 (inactive)	-0.153	0.95	0.429 (inactive)
CCN(CC)c1ccc(N2CC=CC34O[C@@H]5/C=C\CCCOC(=O)C5[C@H]3C(=O)N(C(CO)C(C)C)[C@@H]4C2=O)cc1 (stereo not given in full)	-0.522 (inactive)	-0.137	1.38 (inactive)	0.486 (inactive)	0.883 (inactive)	0.648 (inactive)	-0.713	0.0116 (inactive)	0.337 (inactive)	0.492	-0.0889	0.102	0.825	0.905	-0.62	-0.243	-0.0916 (inactive)	0.139	-0.26	-0.506 (inactive)
CC(C)(C)N1CC=CC23O[C@@H]4C=CCOC(=O)[C@@H]4[C@H]2C(=O)N(CCCCCO)[C@@H]3C1=O (stereo not given in full)	-0.197 (inactive)	-0.0094	0.987 (inactive)	0.624 (inactive)	1.47 (inactive)	0.453 (inactive)	-0.301	1.27 (inactive)	0.436 (inactive)	1.52	-0.52	0.468	-0.542	-0.341	0.606	-0.667	-0.173 (inactive)	0.828	0.388	-1.08 (inactive)
O=C1OCCC=C[C@H]2OC34C=CCN(Cc5ccccc5)C(=O)[C@H]3N(CCCO)C(=O)[C@@H]4C12 (stereo not given in full)	2.94 (inactive)	-0.101	0.64 (inactive)	-0.306 (inactive)	0.739 (inactive)	-0.996 (inactive)	0.84	-1.96 (inactive)	-2.93 (inactive)	-3.28	0.577	1.66	-1.04	0.0832	-0.0189	0.161	-0.282 (inactive)	0.798	-0.559	0.233 (inactive)
O=C1OCC=C[C@H]2OC34C=CCN(c5ccc(Cl)cc5)C(=O)[C@H]3N(CCCCCCO)C(=O)[C@@H]4[C@@H]12 (stereo not given in full)	0.49 (inactive)	0.135	1.73 (inactive)	0.398 (inactive)	0.497 (inactive)	0.476 (inactive)	-0.243	1.42 (inactive)	-0.583 (inactive)	1.96	0.32	-0.122	0.955	1.12	0.057	0.715	0.26 (inactive)	0.231	1.5	1.12 (inactive)
C[N+](C)(C)CCCCCCNC(=O)[C@H]1C[C@H]2C(=O)N3CCC[C@H]3C(=O)N2[C@H]1c1ccc(O)cc1	0.864 (inactive)	-0.0489	1.37 (inactive)	-0.948 (inactive)	-0.937 (inactive)	-1.44 (inactive)	0.707	-0.87 (inactive)	-1 (inactive)	-2.81	-0.827	0.262	-1.14	0.327	0	-1.4	0.435 (inactive)	-0.655	-0.439	0.194 (inactive)
CC(C)C(O)C1C=CC2C(=O)N(c3ccccc3)C(=O)C2N1Nc1ccc(C#N)cc1 (stereo not given)	-0.411 (inactive)	0.797	12 (active)	1.1 (inactive)	2.03 (inactive)	0.875 (inactive)	-1.09	-1.81 (inactive)	-4.46 (inactive)	-2.83	-0.777	-0.289	-0.114	-0.0628	-1.15	-0.421	-1.47 (inactive)	-0.775	-0.44	-0.796 (inactive)
CC(C)NC(=O)[C@@H]1c2ccccc2C(=O)N(Cc2ccccc2)[C@H]1c1ccc(CO)cc1	-0.355 (inactive)	0.108	1.36 (inactive)	0.573 (inactive)	1.65 (inactive)	0.351 (inactive)	0.0506	-0.767 (inactive)	0.333 (inactive)	-1.66	0.831	-0.46	-0.116	-1.42	-0.238	0.681	-1.5 (inactive)	0.00231	-0.0636	0.748 (inactive)
COCCOC(=O)N1C(=O)[C@@]2(c3ccccc31)[C@H](C(=O)Nc1nc3ccccc3s1)[C@H]1C(=O)O[C@H](c3ccccc3)[C@H](c3ccccc3)N1[C@@H]2c1ccc(OCCO)cc1	0.258 (inactive)	0.258	4.45 (inactive)	1.76 (inactive)	0.505 (inactive)	1.63 (inactive)	0.44	-0.207 (inactive)	0.842 (inactive)	2.22	-0.257	1.73	-1.23	-2.13	-1.62	-3.14	1.68 (inactive)	-0.806	-1.57	0.18 (inactive)
C=CCC(OC(C)=O)[C@@H]1[C@@H](N(Cc2ccc(-c3cccc(C(F)(F)F)c3)o2)C(=O)c2ccc(C)cc2)c2cc(OCCCO)ccc2N1C(=O)c1ccc(-c2ccccc2)cc1 (stereo not given in full)	1.35 (inactive)	-0.0464	1.93 (inactive)	0.705 (inactive)	-0.0802 (inactive)	-0.0352 (inactive)	-0.047	-3.28 (inactive)	0.822 (inactive)	2.25	1.18	0.345	1.65	1.02	0.657	3.89	-1.29 (inactive)	0.866	0.112	-0.0211 (inactive)
O=C1C[C@]2(c3ccc([N+](=O)[O-])cc3)C(=O)N(CC(F)(F)F)c3cc(CO)ccc3[C@H]2N1CC12CC3CC(CC(C3)C1)C2	0.458 (inactive)	-0.629	0.56 (inactive)	-0.365 (inactive)	0.12 (inactive)	0.255 (inactive)	0.229	-0.347 (inactive)	0.375 (inactive)	0.0968	0.831	-0.425	0.655	0.489	0.0342	0.91	-1.2 (inactive)	0.308	-0.964	-0.399 (inactive)
